# From PubChem BioAssay AID504850 (National Center for Advancing Translational Sciences (NCATS), 2011)
# Screen size: about 2,300 compounds; about 1,200 (52%) were called active. Not shown: some 34% with an inconclusive outcome. The set was probably picked from earlier hits. This is one part of the list. Unmarked numbers belong to inactive results. Calls come from the whole dose curve; as a rule, active = well fitted inhibition curve with a large enough effect; inconclusive = small, poorly fitted or top-dose-only effect, or effect the other way; inactive = no such curve, though single readings can be large or run the other way.
# Test: Confirmation screen for delayed death inhibitors of the malarial parasite plastid, 48 hour incubation; note: nearly all actives have a fitted effect of over 65% in size
# Details: P. falciparum-infected erythrocytes, luciferase growth; series mostly up to 28.7 µM; activity change, negative = inhibition: at the top concentration
# Method in brief: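 Erythrocytes infected with luciferase-expressing P. falciparum (2% hematocrit, 0.1% parasitemia) incubated with compounds 48 hours at 37 C, 5% CO2, in RPMI/Albumax. Growth inhibition scored as reduced luminescence after detection reagent.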
# % is set by controls: 0 for no effect and ±100 for the full control effect; potency is the fitted concentration of half-maximal effect.
SMILES,Potency,"activity change, negative = inhibition [%]"
Cc1c(OCC(=O)NCc2cccnc2)ccc2c3c(c(=O)oc12)CCC3,–,-10.9
COc1cnc(-c2ccccn2)nc1Oc1ccc(C(C)(C)C)cc1,4.47 µM (active),–
CC(=O)Nc1sc2c(c1-c1nc3ccccc3s1)CCN(C(C)C)C2,4.47 µM (active),–
CCOc1ccccc1CN1CCN(Cc2ccc3cccc(OC)c3n2)CC1CCO (stereo not drawn),14.1 µM (active),–
CCOc1ccc(CNC(=O)c2cc3oc4ccccc4c3n2C)cc1,–,1.62
O=C(CSc1c2c(nc3ccc(Cl)cc13)CCCC2)NCCCN1CCOCC1,12.6 µM (active),–
C=C1c2c(Cl)ccc(O)c2C(O)=C2C(=O)[C@@]3(O)C(O)=C(C(N)=O)C(=O)[C@@H](N(C)C)[C@@H]3[C@@H](O)[C@H]12,4.47 µM (active),–
CCCNC(=O)C(Cc1ccc(F)cc1)NC(=O)c1ccccc1 (stereo not drawn),10 µM (active),–
Cc1ccc(S(=O)(=O)N(Cc2ccccc2)c2ccccc2C(=O)Nc2ccccc2C(=O)NCc2ccco2)cc1,2.51 µM (active),–
Cc1ccc(-c2csc(SCC(=O)c3c(N)n(C4CC4)c(=O)[nH]c3=O)n2)cc1,–,-4.3
CCOc1ccc(N(C)C(=O)CCc2nnc3ccc(N4CCCCC4)nn23)cc1,11.2 µM (active),–
C/C(=C\C(=O)c1ccncc1)Nc1ccccc1O,14.1 µM (active),–
CCCc1c(NC(=O)Nc2ccc(F)cc2)cnn1-c1ccccc1,15.8 µM (active),–
Cc1cc(C(=O)N2CCCC(N3CCN(c4cccc(C(F)(F)F)c4)CC3)C2)c(C)o1 (stereo not drawn),12.6 µM (active),–
COc1cccc(C(=O)N/N=C(\C)CC(=O)Nc2ccc(N(C)C)cc2)c1,–,-13.9
Clc1ccc2nnnc(-c3ccccc3)c2c1,3.98 µM (active),–
COc1ccccc1-c1cc(C(=O)N/N=C/c2ccc(C)o2)c2ccccc2n1,–,-25.3
O=C(CNC(=O)c1cccc(S(=O)(=O)N2CCc3ccccc32)c1)Nc1ccc(F)c(F)c1F,12.6 µM (active),–
CCCCN(CCCC)CCC(O)c1cc2c(Cl)cc(Cl)cc2c2cc(C(F)(F)F)ccc12 (stereo not drawn),0.0316 µM (active),–
COC(=O)C1=C(C)N(CC2CC2)C(=NCc2cc(OC)c(OC)c(OC)c2)N[C@H]1c1ccccc1,12.6 µM (active),–
CC(=O)N1CN(C2CCCC2)Cc2c1sc1c2CCCC1,14.1 µM (active),–
CCCc1c(NC(=O)Nc2ccc(F)cc2)cnn1-c1ccc(Cl)cc1,12.6 µM (active),–

SMILES,Potency,"activity change, negative = inhibition [%]"
CSc1ccc(C2c3[nH]c4ccccc4c3CCN2C(=O)c2ccnn2C)cc1 (stereo not drawn),7.08 µM (active),–
CO[C@H](C(=O)[C@@H](O)[C@@H](C)O)C1Cc2cc3cc(O[C@H]4C[C@@H](O[C@H]5C[C@@H](O)[C@H](O)[C@@H](C)O5)[C@@H](O)[C@@H](C)O4)c(C)c(O)c3c(O)c2C(=O)[C@H]1O[C@H]1C[C@@H](O[C@H]2C[C@@H](O[C@H]3C[C@](C)(O)[C@H](O)[C@@H](C)O3)[C@H](O)[C@@H](C)O2)[C@H](O)[C@@H](C)O1 (stereo partly drawn),0.562 µM (active),–
CC(SC#N)C(=O)C12CC3CC(CC(C3)C1)C2 (stereo not drawn),8.91 µM (active),–
N#CCCn1nc(-c2ccc(Cl)cc2)cc1Nc1ccccc1NC(=O)C(F)(F)F,–,-22.3
COc1ccc(CCNc2cc(C)nc3c(-c4ccc(Cl)cc4)c(C)nn23)cc1OC,12.6 µM (active),–
O=C(Nc1ccc(C2=NCCN2)cc1)c1ccc(C(=O)Nc2ccc(C3=NCCN3)cc2)c(Cl)c1,0.891 µM (active),–
COc1ccc2cc3[n+](cc2c1OC)CCc1cc2c(cc1-3)OCO2,1.12 µM (active),–
CCOC(=O)C1CCN(c2c(NCc3ccc(C(=O)NCCC(C)C)cc3)c(=O)c2=O)CC1,2.24 µM (active),–
NNC(=O)CSc1nc(-c2ccccc2)cn1-c1ccccc1,–,-17
CCOC(=O)CSc1nnc(CNc2nc(-c3ccccc3)cs2)n1C,8.91 µM (active),–
CCn1c(/C=C/N(C(C)=O)c2ccccc2)[n+](CC)c2ccc(Cl)cc21,2.82 µM (active),–
CCc1noc(C)c1C(=O)N1CCC(CCC(=O)Nc2cccc(C)c2)CC1,11.2 µM (active),–
OC1(c2cccs2)CN(c2ccc(Cl)cc2)C2=[N+]1CCCC2 (stereo not drawn),10 µM (active),–
O=C1NC(=S)S/C1=C\C=C\c1ccc([N+](=O)[O-])o1,1.78 µM (active),–
O=C(CCl)NCc1c(Cl)cccc1-n1cccc1,12.6 µM (active),–
COc1ccc2c(c1)c(CC(=O)Nc1nnc(C3CC3)s1)c(C)n2C(=O)c1ccc(Cl)cc1,14.1 µM (active),–
Cc1cccc[n+]1CC(=O)c1ccc(NC(=O)c2ccccc2)cc1,7.94 µM (active),–
O=C(NCCCN1CCCC1)c1ccc2c(c1)N(Cc1ccccc1F)C(=O)c1ccccc1S2=O (stereo not drawn),12.6 µM (active),–
CCC1=C/C(=C/c2sc3ccccc3[n+]2CC)CC(C)(C)C1,5.62 µM (active),–
CC(C)(C)NC(=O)[C@H]1CN(Cc2cccnc2)CCN1C[C@@H](O)C[C@@H](Cc1ccccc1)C(=O)N[C@H]1c2ccccc2C[C@H]1O,7.94 µM (active),–
O=C(NCc1ccccn1)Nc1cc(Cl)ccc1Cl,5.01 µM (active),–
COc1cccc(C(=O)NNc2c3ccccc3nc3ccccc23)c1,10 µM (active),–

SMILES,Potency,"activity change, negative = inhibition [%]"
CC(C)NS(=O)(=O)c1ccc(NC(=S)NC(=O)c2ccc(-c3ccccc3)cc2)cc1,5.01 µM (active),–
COc1cc(OC)c(OC)cc1CN1CCN(C(=O)c2cccc3ccccc23)CC1,12.6 µM (active),–
O=C(CC(SCCO)c1ccc(F)cc1)c1ccco1 (stereo not drawn),–,-19.4
CCn1c(=O)n(CC)c2cc(N3CCCC3)c(NC(=O)c3ccc(C)cc3)cc21,11.2 µM (active),–
O=C(CN1CCCCC1)N/N=C/c1ccc(Cl)cc1,–,4.48
O=C(CCN1C(=O)S/C(=C\c2ccccc2)C1=O)NC1CCS(=O)(=O)C1 (stereo not drawn),–,-29.3
COc1ccc(Cn2c(-c3ccc(Br)cc3)c[n+]3ccccc23)cc1,1.26 µM (active),–
Cc1nn(Cc2c(Cl)cccc2Cl)c(C)c1NC(=O)c1cc(C(C)C)on1,12.6 µM (active),–
COc1ccc(N2CCN(C(=O)CSc3nc4cc(OC)c(OC)cc4cc3C#N)CC2)cc1,7.94 µM (active),–
O=C(CCC1N=C2c3ccccc3N=C(SCC(=O)NCc3ccco3)N2C1=O)NCc1ccco1 (stereo not drawn),–,-31.8
Cc1ccc(-n2ncc3c(SCc4ccccn4)ncnc32)c(C)c1,12.6 µM (active),–
COc1ccc(Nc2nnc(-c3ccc(C)cc3)c3ccccc23)cc1C(=O)N1CCCCC1,2.51 µM (active),–
CN(CCc1ccccn1)C(=O)c1ccc(OC2CCN(CCc3ccccc3)CC2)cc1,14.1 µM (active),–
CC(C)C[C@H](NC(=O)c1[nH]cnc1C(=O)Nc1ccc(CNC(=O)OC(C)(C)C)cc1)C(=O)OC(C)(C)C,6.31 µM (active),–
CSc1ccc(CNc2cccc3ccccc23)cc1,–,-25.2
C=CCNC(=S)N/N=C/c1ccc(-c2cc(Cl)ccc2Cl)o1,12.6 µM (active),–
O=C1c2ccccc2-n2c1nc1ccccc1c2=O,0.708 µM (active),–
Cc1ccc(NC(=O)C(=Cc2ccc(C(=O)O)cc2)C(=O)Nc2ccc(C)cc2C)c(C)c1,10 µM (active),–
COC(=O)c1ccc(CNCC(=O)Nc2ccc(C(=O)OC)cc2)cc1,–,-23.3
O=C(NCc1ccccc1)C(c1cccnc1)N(C(=O)c1ccccn1)c1ccccc1F (stereo not drawn),–,-19.9
O=C(c1ccc(OC2CCN(Cc3ccccc3OC(F)F)CC2)cc1)N1CCCC1,2.24 µM (active),–
CN(Cc1cccc(Cl)c1Cl)C(=O)c1ccc(NC(=O)CC#N)cc1,3.98 µM (active),–

SMILES,Potency,"activity change, negative = inhibition [%]"
Cn1nnnc1Sc1ncnc2scc(-c3cccs3)c12,12.6 µM (active),–
c1ccc2c(c1)Nc1cc3ccccc3cc1S2,5.01 µM (active),–
CN1CCN(C(=O)c2cc(COc3c(F)cccc3F)on2)CC1c1ccccc1 (stereo not drawn),–,-15.8
CC1CCC/C=C/C(=O)c2c(O)cc(O)cc2CC(=O)O1 (stereo not drawn),7.08 µM (active),–
Cc1ccc(/C=N/NC(=O)CSc2nc3ccccc3c(=O)n2-c2ccccc2C)s1,11.2 µM (active),–
COc1ccc(-n2c(C)cc(C(=O)COC(=O)Cc3n[nH]c(=O)c4ccccc34)c2C)cc1,5.62 µM (active),–
O=C(CCl)N1CCN(CC(=O)N2CCCC2)CC1,15.8 µM (active),–
CC[C@@H](C)C(NC(=O)OC(C)(C)C)c1cn([C@@H](CCCCNC(=O)OC(C)(C)C)C(=O)N2CCN(C(=O)OC(C)(C)C)CC2)nn1 (stereo partly drawn),2 µM (active),–
CCc1ccc(-c2nc3ccc(Br)cc3c(C(=O)O)c2C)s1,–,-27.6
CN(CCCNC(=O)c1ccc(CS(=O)c2ccc(Br)cc2)o1)Cc1ccccc1 (stereo not drawn),8.91 µM (active),–
COc1cccc(N2CC(C(=O)Nc3nnc(SCCC4OCCO4)s3)CC2=O)c1 (stereo not drawn),12.6 µM (active),–
COc1ccc(N(C)S(=O)(=O)c2cccc(C(=O)NCc3ccc(C)cc3)c2)cc1,12.6 µM (active),–
NC(=S)Nn1c(-c2ccccc2)nc2ccccc2c1=O,–,0.99
CCC1S/C(=N/N=C/c2ccco2)N(Cc2ccccc2C)C1=O (stereo not drawn),11.2 µM (active),–
CCOC(=O)c1c(CS(=O)(=O)c2ccccc2)n(C)c2cc(Br)c(O)cc12,12.6 µM (active),–
CCN(CC)C(=O)N1c2ccccc2C=Cc2ccccc21,15.8 µM (active),–
O=c1oc2ccccc2c(O)c1CN1CCCCC1,–,18.3
COc1ccccc1-c1cc(C(=O)N/N=C/c2ccc(C)s2)c2ccccc2n1,5.62 µM (active),–
CCc1ccc(Nc2n[n+](-c3ccccc3)c(-c3cccc(Cl)c3Cl)s2)cc1,3.16 µM (active),–
Cc1ccc(C(=O)NC2CCCCC2)cc1S(=O)(=O)N1CCCC1,11.2 µM (active),–
COc1ccc(NC(=O)CN(c2ccc(F)cc2)S(=O)(=O)c2ccccc2)c(OC)c1,15.8 µM (active),–
CN(CCNC(=O)c1ccc(CS(=O)(=O)c2ccc(Br)cc2)o1)CCc1ccccc1,4.47 µM (active),–
